Results taken from PubChem BioAssay AID1159580 (chemical genetic matrix, 2015).
Hit rate of the full screen: of about 5,500 compounds, about 2,000 (36%) were called active. Another 18% or so got no clear call; they are omitted. Rule as the data show it: active = normalized growth mostly below about 0.91 (no sharp cut-off); inconclusive = no clear call, values can overlap the other calls; inactive = mostly above about 0.92. This is one part of the list.

Test: chemical genetic growth profiling, strain panel (AID 1159580);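 also: tested at 20 µM; growth read once vehicle control cultures reached saturation at 30 °C; 1 = growth at the plate median or of vehicle wells; lower values mean less growth of the strain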
Conditions: S. cerevisiae deletion strains, growth OD
[1] = locus YAR019C, strain CDC15, stronger effect = lower value
[2] = locus YBL105C, strain PKC1, stronger effect = lower value
[3] = locus YBR135W, strain CKS1, stronger effect = lower value
[4] = locus YBR136W, strain MEC1, stronger effect = lower value
[5] = locus YBR160W, strain CDC28, stronger effect = lower value
[6] = locus YDL017W, strain CDC7, stronger effect = lower value
[7] = locus YDL028C, strain MPS1, stronger effect = lower value
[8] = locus YDL101C, strain DUN1, stronger effect = lower value
[9] = locus YDL108W, strain KIN28, stronger effect = lower value
[10] = locus YDL214C, strain PRR2, stronger effect = lower value
[11] = locus YDR052C, strain DBF4, stronger effect = lower value
[12] = locus YDR054C, strain cdc34, stronger effect = lower value
[13] = locus YDR226W, strain ADK1, stronger effect = lower value
[14] = locus YDR477W, strain SNF1, stronger effect = lower value
[15] = locus YER123W, strain YCK3, stronger effect = lower value
[16] = locus YER133W, strain GLC7, stronger effect = lower value
[17] = locus YFL009W, strain cdc4, stronger effect = lower value
[18] = locus YFL029C, strain CAK1, stronger effect = lower value
[19] = locus YFR003C, strain YPI1, stronger effect = lower value
[20] = locus YFR019W, strain FAB1, stronger effect = lower value
[21] = locus YFR028C, strain CDC14, stronger effect = lower value
[22] = locus YGR040W, strain KSS1, stronger effect = lower value
[23] = locus YGR052W, strain FMP48, stronger effect = lower value
[24] = locus YGR092W, strain DBF2, stronger effect = lower value
[25] = locus YHR030C, strain SLT2, stronger effect = lower value
[26] = locus YHR079C, strain IRE1, stronger effect = lower value
[27] = locus YHR082C, strain KSP1, stronger effect = lower value
[28] = locus YHR205W, strain SCH9, stronger effect = lower value
[29] = locus YIL147C, strain SLN1, stronger effect = lower value
[30] = locus YJL095W, strain BCK1, stronger effect = lower value
[31] = locus YJL157C, strain FAR1, stronger effect = lower value
[32] = locus YJR016C, strain ILV3, stronger effect = lower value
[33] = locus YJR066W, strain TOR1 (second series), stronger effect = lower value
[34] = locus YJR066W, strain TOR1, stronger effect = lower value
[35] = locus YKL048C, strain ELM1, stronger effect = lower value
[36] = locus YKL067W, strain YNK1, stronger effect = lower value
[37] = locus YKL101W, strain HSL1, stronger effect = lower value
[38] = locus YKL193C, strain SDS22, stronger effect = lower value
[39] = locus YKL203C, strain TOR2, stronger effect = lower value
[40] = locus YLR113W, strain HOG1, stronger effect = lower value
[41] = locus YLR133W, strain CKI1, stronger effect = lower value
[42] = locus YLR403W, strain SFP1, stronger effect = lower value
[43] = locus YML070W, strain DAK1, stronger effect = lower value
[44] = locus YMR001C, strain CDC5, stronger effect = lower value
[45] = locus YMR205C, strain PFK2 (second series), stronger effect = lower value
[46] = locus YMR277W, strain FCP1, stronger effect = lower value
[47] = locus YNL006W, strain LST8, stronger effect = lower value
[48] = locus YNL020C, strain ARK1, stronger effect = lower value
[49] = locus YNL161W, strain CBK1, stronger effect = lower value
[50] = locus YNL183C, strain NPR1, stronger effect = lower value
[51] = locus YNL207W, strain RIO2, stronger effect = lower value
[52] = locus YNL222W, strain SSU72, stronger effect = lower value
[53] = locus YNL307C, strain MCK1 (second series), stronger effect = lower value
[54] = locus YOL078W, strain AVO1, stronger effect = lower value
[55] = locus YOL136C, strain PFK27, stronger effect = lower value
[56] = locus YOR061W, strain CKA2, stronger effect = lower value
[57] = locus YOR119C, strain RIO1, stronger effect = lower value
[58] = locus YOR231W, strain MKK1, stronger effect = lower value
[59] = locus YOR329C, strain SCD5, stronger effect = lower value
[60] = locus YPL031C, strain PHO85, stronger effect = lower value
[61] = locus YPL153C, strain RAD53, stronger effect = lower value
[62] = locus YPL204W, strain HRR25, stronger effect = lower value
[63] = locus YPL209C, strain IPL1, stronger effect = lower value
[64] = locus YPL256C, strain CLN2, stronger effect = lower value
[65] = locus YPR025C, strain CCL1, stronger effect = lower value
[66] = locus YPR106W, strain ISR1, stronger effect = lower value
[67] = locus YPR111W, strain DBF20, stronger effect = lower value
[68] = strain NNK1, stronger effect = lower value
[69] = strain TSCII, stronger effect = lower value

Measured: normalized growth

O=[N+]([O-])/C=C/c1ccc(F)cc1
active: [1] 0.0937 | [2] 0.0926 | [3] 0.0816 | [4] 0.0978 | [5] 0.091 | [6] 0.0902 | [7] 0.0982 | [8] 0.107 | [9] 0.102 | locus YDL132W, strain cdc53, stronger effect = lower value 0.0889 | [10] 0.091 | [11] 0.0848 | [12] 0.0951 | [13] 0.0885 | [14] 0.1 | [15] 0.102 | [16] 0.0933 | [17] 0.0899 | [18] 0.0948 | [19] 0.0906 | [20] 0.0982 | [21] 0.0877 | [22] 0.104 | [23] 0.113 | [24] 0.0999 | [25] 0.111 | [26] 0.117 | [27] 0.121 | [28] 0.00904 | [29] 0.0998 | [30] 0.109 | locus YJL128C, strain PBS2, stronger effect = lower value 0.0952 | [31] 0.0885 | [32] 0.0868 | [33] 0.0953 | [34] 0.114 | [35] 0.113 | [36] 0.087 | [37] 0.0964 | [38] 0.0853 | [39] 0.107 | [40] 0.129 | [41] 0.099 | [42] -0.000358 | [43] 0.0913 | [44] 0.0877 | [45] 0.0893 | [46] 0.0903 | [47] 0.0904 | [48] 0.102 | [49] 0.0853 | [50] 0.124 | [51] 0.091 | [52] 0.0861 | [53] 0.11 | [54] 0.0833 | [55] 0.0966 | [56] 0.0873 | [57] 0.112 | [58] 0.106 | [59] 0.0906 | [60] 0.0996 | [61] 0.101 | [62] 0.102 | [63] 0.0882 | [64] 0.135 | [65] 0.0876 | [66] 0.0871 | [67] 0.0892 | [68] 0.096 | [69] 0.0924

CSc1ccc(/C=C(\C)[N+](=O)[O-])cc1
active: [1] 0.0932 | [2] 0.0831 | [3] 0.0817 | [4] 0.0817 | [5] 0.0827 | [6] 0.0813 | [7] 0.0841 | [8] 0.1 | [9] 0.0841 | [10] 0.0925 | [11] 0.103 | [12] 0.0952 | [13] 0.09 | [14] 0.104 | [15] 0.0983 | [16] 0.0958 | [17] 0.0931 | [18] 0.0921 | [19] 0.0893 | [20] 0.092 | [21] 0.0831 | [22] 0.103 | [23] 0.138 | [24] 0.105 | [25] 0.132 | [26] 0.122 | [27] 0.141 | [28] 0.00725 | [29] 0.0876 | [30] 0.142 | [31] 0.084 | [32] 0.0861 | [33] 0.0953 | [34] 0.158 | [35] 0.106 | [36] 0.0912 | [37] 0.103 | [38] 0.0867 | [39] 0.115 | [40] 0.176 | [41] 0.0883 | [42] -0.00294 | [43] 0.0932 | [44] 0.0857 | [45] 0.0912 | [46] 0.0923 | [47] 0.088 | [48] 0.0937 | [49] 0.0836 | [50] 0.129 | [51] 0.0937 | [52] 0.0888 | [53] 0.103 | [54] 0.0847 | [55] 0.0905 | [56] 0.0875 | [57] 0.109 | [58] 0.137 | [59] 0.0819 | [60] 0.11 | [61] 0.112 | [62] 0.0976 | [63] 0.0829 | [64] 0.156 | [65] 0.0822 | [66] 0.0856 | [67] 0.188 | [68] 0.0909 | [69] 0.0882
